PubChem BioAssay
The other results are listed elsewhere or left out. Activity calls are given as the source filed them. Unless noted, no stated cut-off is given here; in the data, active means inhibition above about 13%; inactive means the rest.

Molecular target: Nuclear receptor coactivator 2 (Homo sapiens) (UniProt Q15596)
Sequence (Q15596 whole entry, looked up): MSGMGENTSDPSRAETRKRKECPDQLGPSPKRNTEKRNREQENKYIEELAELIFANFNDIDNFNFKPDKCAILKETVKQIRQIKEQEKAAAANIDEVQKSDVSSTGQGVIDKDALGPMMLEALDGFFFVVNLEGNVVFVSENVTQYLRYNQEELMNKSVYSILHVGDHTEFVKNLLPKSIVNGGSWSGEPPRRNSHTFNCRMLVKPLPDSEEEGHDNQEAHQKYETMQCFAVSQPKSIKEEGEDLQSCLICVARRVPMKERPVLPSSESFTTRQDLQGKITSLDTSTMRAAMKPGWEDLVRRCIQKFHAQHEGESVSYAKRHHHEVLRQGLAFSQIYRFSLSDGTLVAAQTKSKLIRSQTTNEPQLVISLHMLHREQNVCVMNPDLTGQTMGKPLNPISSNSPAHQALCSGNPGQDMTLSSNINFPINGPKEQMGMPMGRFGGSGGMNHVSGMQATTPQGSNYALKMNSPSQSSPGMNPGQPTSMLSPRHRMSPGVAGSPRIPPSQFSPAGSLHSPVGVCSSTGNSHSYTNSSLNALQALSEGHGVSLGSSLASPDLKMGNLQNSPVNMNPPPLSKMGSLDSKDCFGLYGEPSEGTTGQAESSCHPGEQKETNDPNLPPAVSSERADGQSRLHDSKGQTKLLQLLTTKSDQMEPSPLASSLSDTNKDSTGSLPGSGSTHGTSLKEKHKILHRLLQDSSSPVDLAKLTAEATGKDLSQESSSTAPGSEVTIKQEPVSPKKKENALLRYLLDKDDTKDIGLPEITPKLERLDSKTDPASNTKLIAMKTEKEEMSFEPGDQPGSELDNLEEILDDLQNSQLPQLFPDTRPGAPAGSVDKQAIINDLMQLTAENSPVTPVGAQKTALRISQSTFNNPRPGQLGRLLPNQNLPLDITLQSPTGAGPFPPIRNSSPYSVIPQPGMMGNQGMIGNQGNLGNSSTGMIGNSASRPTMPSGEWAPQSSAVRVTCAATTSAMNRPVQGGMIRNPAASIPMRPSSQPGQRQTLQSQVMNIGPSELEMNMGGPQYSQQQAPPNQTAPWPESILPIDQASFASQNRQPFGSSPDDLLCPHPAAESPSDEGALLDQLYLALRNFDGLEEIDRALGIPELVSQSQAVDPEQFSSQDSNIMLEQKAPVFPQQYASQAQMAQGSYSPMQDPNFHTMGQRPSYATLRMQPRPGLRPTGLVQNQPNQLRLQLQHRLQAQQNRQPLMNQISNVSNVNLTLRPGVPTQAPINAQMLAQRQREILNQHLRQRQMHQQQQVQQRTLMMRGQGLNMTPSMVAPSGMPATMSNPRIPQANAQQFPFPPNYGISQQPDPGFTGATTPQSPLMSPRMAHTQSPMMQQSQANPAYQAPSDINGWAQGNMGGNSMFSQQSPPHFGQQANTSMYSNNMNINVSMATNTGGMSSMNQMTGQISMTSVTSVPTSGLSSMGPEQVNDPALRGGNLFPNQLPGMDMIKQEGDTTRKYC
Test: SRC2 coactivator transcriptional activity inhibitors, confirmation, cell-based, luminescence, HEK293, triplicate (AID 652008;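 active means mean inhibition above 46.5%, the solvent-only control mean plus 3 SD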;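 further: 0% = DMSO-treated cells and 100% = Gossypol at 36 µM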)
Conditions: HEK293 GAL4-SRC2 luciferase reporter, at 8.9 µM, stronger effect = higher value
With `CN(c1ccc2nc3ccccc3c(=O)n2n1)C1CCCCC1` the inhibition was 86% (active). For `CCOc1cc(C(=O)N2CCc3cc(OC)c(OC)cc3C2)ccc1OC(F)F`, the inhibition was 14.7% (inactive). In the case of `COc1ccc(C(=O)Nc2ccccc2C(=O)N/N=C/c2ccc(O)c(OC)c2)cc1`, the inhibition is reported as 59.3% (active).

Tested on: not listed separately
Test: Gal4-VP16 luciferase reporter inhibitors, counter-screen for COUP-TFII antagonist project, cell-based, luminescence, HEK293 (AID 687007)
Conditions: at 8.5 µM, stronger effect = higher value
With `CN(c1ccc2nc3ccccc3c(=O)n2n1)C1CCCCC1` the inhibition was 64.8% (active). For `Cn1nccc1C(=O)NC1CCCc2c1cnn2-c1ccc(F)cc1F` (stereo unspecified), the inhibition was -3.41% (inactive). With `C[C@@H]1C[C@@H]2O[C@H]2/C=C\C=C\C(=O)Cc2c(Cl)c(O)cc(O)c2C(=O)O1` the inhibition was 64.3% (active). For `COc1ccc(C(=O)Nc2ccccc2C(=O)N/N=C/c2ccc(O)c(OC)c2)cc1`, the inhibition was 7.03% (inactive).

Molecular target: COUP transcription factor 2 (Homo sapiens) (UniProt P24468)
Sequence (P24468 whole entry, looked up): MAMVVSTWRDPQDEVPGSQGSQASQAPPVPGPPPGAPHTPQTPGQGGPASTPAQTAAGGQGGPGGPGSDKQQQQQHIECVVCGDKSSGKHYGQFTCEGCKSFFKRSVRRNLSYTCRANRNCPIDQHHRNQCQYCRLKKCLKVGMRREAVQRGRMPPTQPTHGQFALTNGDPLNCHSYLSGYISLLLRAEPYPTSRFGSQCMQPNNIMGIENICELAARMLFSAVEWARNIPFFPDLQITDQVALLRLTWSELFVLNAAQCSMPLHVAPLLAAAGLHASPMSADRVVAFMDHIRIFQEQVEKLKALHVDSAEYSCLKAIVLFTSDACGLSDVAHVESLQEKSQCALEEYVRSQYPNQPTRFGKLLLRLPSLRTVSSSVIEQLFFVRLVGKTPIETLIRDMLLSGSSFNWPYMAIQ
Test: NR2F2 transcriptional activity inhibitors, confirmation, cell-based, luciferase reporter, HEK293, triplicate (AID 687008;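 active means mean inhibition over three repeats above a set limit taken from the earlier primary screen, cut at about 38% in these data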;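 further: 100% = cells given the luciferase reporter alone without the COUP-TF2 vector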)
Conditions: HEK293 NGFI-A luciferase reporter, luminescence; at 8.5 µM; stronger effect = higher value
With `CN(c1ccc2nc3ccccc3c(=O)n2n1)C1CCCCC1` the inhibition was 87.9% (active). With `Cn1nccc1C(=O)NC1CCCc2c1cnn2-c1ccc(F)cc1F` (stereo unspecified) the inhibition was 62.2% (active). For `C[C@@H]1C[C@@H]2O[C@H]2/C=C\C=C\C(=O)Cc2c(Cl)c(O)cc(O)c2C(=O)O1`, the inhibition was 68% (active). With `COc1ccc(C(=O)Nc2ccccc2C(=O)N/N=C/c2ccc(O)c(OC)c2)cc1` the inhibition was 75.2% (active).
